Test results: PubChem BioAssay AID1159580 (chemical genetic matrix, 2015)
The campaign covered roughly 5,500 compounds. About 2,000 (36%) were called active. About 18% were inconclusive and are not listed. No stated cut-off is given here; in the data, active means normalized growth mostly below about 0.91 (no sharp cut-off); inconclusive means no clear call, values can overlap the other calls; inactive means mostly above about 0.92. This is one part of the list.

Assay: chemical genetic growth profiling, strain panel (AID 1159580);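 further: tested at 20 µM; growth read once vehicle control cultures reached saturation at 30 °C; 1 = growth at the plate median or of vehicle wells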
Settings: growth OD

Measured: normalized growth

COS(C)(=O)=O
inactive: S. cerevisiae deletion strains, locus YJR075W, strain HOC1, stronger effect = lower value 1.01 | S. cerevisiae deletion strains, locus YKL009W, strain mrt4, stronger effect = lower value 1.03 | S. cerevisiae deletion strains, locus YKL068W, stronger effect = lower value 1.01 | S. cerevisiae deletion strains, locus YKL085W, strain MDH1 (second series), stronger effect = lower value 1.02 | S. cerevisiae deletion strains, locus YKL085W, strain MDH1, stronger effect = lower value 1.02 | S. cerevisiae deletion strains, locus YKL160W, strain elf1, stronger effect = lower value 1 | S. cerevisiae deletion strains, locus YKL190W, strain CNB1, stronger effect = lower value 1 | S. cerevisiae deletion strains, locus YKR001C, strain vps1, stronger effect = lower value 1.01 | S. cerevisiae deletion strains, locus YKR026C, strain gcn3, stronger effect = lower value 0.996 | S. cerevisiae deletion strains, locus YKR091W, strain srl3, stronger effect = lower value 0.993 | S. cerevisiae deletion strains, locus YLL001W, strain dnm1, stronger effect = lower value 0.996 | S. cerevisiae deletion strains, locus YLL026W, stronger effect = lower value 0.996 | S. cerevisiae deletion strains, locus YLL041C, strain sdh2, stronger effect = lower value 1 | S. cerevisiae deletion strains, locus YLR027C, strain aat2, stronger effect = lower value 0.97 | S. cerevisiae deletion strains, locus YLR039C, strain RIC1, stronger effect = lower value 1.07 | S. cerevisiae deletion strains, locus YLR058C, strain SHM2, stronger effect = lower value 1.01 | S. cerevisiae deletion strains, locus YLR102C, strain apc9, stronger effect = lower value 1.01 | S. cerevisiae deletion strains, locus YLR113W, strain HOG1, stronger effect = lower value 0.983 | S. cerevisiae deletion strains, locus YLR221C, strain rsa3, stronger effect = lower value 0.961 | S. cerevisiae deletion strains, locus YLR258W, strain gsy2, stronger effect = lower value 1.03 | S. cerevisiae deletion strains, locus YLR262C, strain YPT6 (second series), stronger effect = lower value 0.997 | S. cerevisiae deletion strains, locus YLR262C, strain YPT6, stronger effect = lower value 1.06 | S. cerevisiae deletion strains, locus YLR268W, strain sec22, stronger effect = lower value 0.973 | S. cerevisiae deletion strains, locus YLR320W, strain mms22, stronger effect = lower value 0.954 | S. cerevisiae deletion strains, locus YLR330W, strain CHS5, stronger effect = lower value 1.01 | S. cerevisiae deletion strains, locus YLR342W, strain FKS1 (second series), stronger effect = lower value 1.08 | S. cerevisiae deletion strains, locus YLR342W, strain FKS1, stronger effect = lower value 0.992 | S. cerevisiae deletion strains, locus YLR357W, strain rsc2, stronger effect = lower value 0.935 | S. cerevisiae deletion strains, locus YLR370C, strain arc18, stronger effect = lower value 1 | S. cerevisiae deletion strains, locus YLR371W, strain rom2, stronger effect = lower value 1.02 | S. cerevisiae deletion strains, locus YLR384C, strain iki3, stronger effect = lower value 0.982 | S. cerevisiae deletion strains, locus YLR418C, strain cdc73, stronger effect = lower value 0.95 | S. cerevisiae deletion strains, locus YML016C, strain PPZ1, stronger effect = lower value 1 | S. cerevisiae deletion strains, locus YML032C, strain rad52, stronger effect = lower value 1.03 | S. cerevisiae deletion strains, locus YML120C, strain ndi1, stronger effect = lower value 1 | S. cerevisiae deletion strains, locus YML124C, strain tub3, stronger effect = lower value 1.01 | S. cerevisiae deletion strains, locus YMR058W, strain fet3, stronger effect = lower value 1.02 | S. cerevisiae deletion strains, locus YMR078C, strain ctf18, stronger effect = lower value 1.02 | S. cerevisiae deletion strains, locus YMR125W, strain sto1, stronger effect = lower value 0.992 | S. cerevisiae deletion strains, locus YMR129W, stronger effect = lower value 0.997 | S. cerevisiae deletion strains, locus YMR205C, strain PFK2, stronger effect = lower value 1 | S. cerevisiae deletion strains, locus YMR223W, strain ubp8, stronger effect = lower value 1.05 | S. cerevisiae deletion strains, locus YMR231W, strain pep5, stronger effect = lower value 0.985 | S. cerevisiae deletion strains, locus YMR263W, strain SAP30, stronger effect = lower value 0.995 | S. cerevisiae deletion strains, locus YMR307W, strain GAS1, stronger effect = lower value 1.05 | S. cerevisiae deletion strains, locus YNL067W, strain RPL9B, stronger effect = lower value 1 | S. cerevisiae deletion strains, locus YNL071W, strain lat1, stronger effect = lower value 1 | S. cerevisiae deletion strains, locus YNL128W, strain TEP1, stronger effect = lower value 0.987 | S. cerevisiae deletion strains, locus YNL153C, strain GIM3, stronger effect = lower value 0.976 | S. cerevisiae deletion strains, locus YNL183C, strain NPR1, stronger effect = lower value 1 | S. cerevisiae deletion strains, locus YNL209W, strain ssb2, stronger effect = lower value 1.01 | S. cerevisiae deletion strains, locus YNL233W, strain BNI4, stronger effect = lower value 0.99 | S. cerevisiae deletion strains, locus YNL248C, strain rpa49, stronger effect = lower value 0.998 | S. cerevisiae deletion strains, locus YNL250W, strain rad50, stronger effect = lower value 1.02 | S. cerevisiae deletion strains, locus YNL271C, strain bni1, stronger effect = lower value 1.02 | S. cerevisiae deletion strains, locus YNL298W, strain CLA4, stronger effect = lower value 1.02 | S. cerevisiae deletion strains, locus YNL307C, strain MCK1, stronger effect = lower value 1.03 | S. cerevisiae deletion strains, locus YNL322C, strain KRE1 (second series), stronger effect = lower value 0.976 | S. cerevisiae deletion strains, locus YNL322C, strain KRE1, stronger effect = lower value 1.01 | S. cerevisiae deletion strains, locus YNR049C, strain mso1, stronger effect = lower value 0.995 | S. cerevisiae deletion strains, locus YNR052C, strain pop2, stronger effect = lower value 1.03 | S. cerevisiae deletion strains, locus YOL006C, strain TOP1, stronger effect = lower value 1.03 | S. cerevisiae deletion strains, locus YOL012C, strain htz1 0.976 | S. cerevisiae deletion strains, locus YOL147C, strain pex11, stronger effect = lower value 1.01 | S. cerevisiae deletion strains, locus YOR001W, strain rrp6, stronger effect = lower value 0.942 | S. cerevisiae deletion strains, locus YOR061W, strain CKA2, stronger effect = lower value 1 | S. cerevisiae deletion strains, locus YOR069W, strain VPS5, stronger effect = lower value 1.01 | S. cerevisiae deletion strains, locus YOR070C, strain gyp1, stronger effect = lower value 0.989 | S. cerevisiae deletion strains, locus YOR080W, strain dia2, stronger effect = lower value 0.986 | S. cerevisiae deletion strains, locus YOR083W, strain WHI5, stronger effect = lower value 1.01 | S. cerevisiae deletion strains, locus YOR106W, strain vam3, stronger effect = lower value 1.03 | S. cerevisiae deletion strains, locus YOR136W, strain idh2, stronger effect = lower value 1.01 | S. cerevisiae deletion strains, locus YOR144C, strain elg1, stronger effect = lower value 1 | S. cerevisiae deletion strains, locus YOR184W, strain ser1, stronger effect = lower value 1.05 | S. cerevisiae deletion strains, locus YOR231W, strain MKK1, stronger effect = lower value 0.987 | S. cerevisiae deletion strains, locus YOR265W, strain rbl2, stronger effect = lower value 0.999 | S. cerevisiae deletion strains, locus YOR270C, strain vph1, stronger effect = lower value 0.981 | S. cerevisiae deletion strains, locus YOR290C, strain snf2, stronger effect = lower value 0.995 | S. cerevisiae deletion strains, locus YOR316C, strain cot1, stronger effect = lower value 1.02 | S. cerevisiae deletion strains, locus YPL051W, strain arl3, stronger effect = lower value 1.02 | S. cerevisiae deletion strains, locus YPL055C, strain LGE1, stronger effect = lower value 0.968 | S. cerevisiae deletion strains, locus YPL078C, strain atp4, stronger effect = lower value 1.01 | S. cerevisiae deletion strains, locus YPL106C, strain sse1, stronger effect = lower value 0.99 | S. cerevisiae deletion strains, locus YPL240C, strain hsp82, stronger effect = lower value 0.995 | S. cerevisiae deletion strains, locus YPL241C, strain CIN2, stronger effect = lower value 1 | S. cerevisiae deletion strains, locus YPL256C, strain CLN2, stronger effect = lower value 0.99 | S. cerevisiae deletion strains, locus YPR119W, strain clb2, stronger effect = lower value 1 | S. cerevisiae deletion strains, locus YPR141C, strain kar3, stronger effect = lower value 1.02 | S. cerevisiae deletion strains, locus YPR163C, strain tif3, stronger effect = lower value 1 | S. cerevisiae deletion strains, locus YPR167C, strain met16, stronger effect = lower value 1.01 | S. cerevisiae deletion strains, strain wtn01, stronger effect = lower value 0.981 | S. cerevisiae strains, strain wild type, stronger effect = lower value 1.01
